Five compounds from PubChem BioAssay can be followed below.

The structures appear in SMILES notation. The source made the active and inactive calls.

The nature of assay [1]: small molecules captured by biotinylated probe aFSTL3 – biochemical, small-molecule microarray, fluorescence 635/667, stem cell growth factor project, primary screen (AID 1064).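 Further: measures binding of the biotinylated anti-FSTL3 antibody to printed compounds.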 Particulars: higher = more signal.
Assay [2] can be described thus: binders from COS7 lysate, DM2A8 probe, primary screen, torsin A project, cell lysate, small-molecule microarray, fluorescence 635/667 (AID 1065). Particulars: higher = more signal, COS7 lysate expressing mutant human TOR1A.
A short description of assay [3]: small molecules captured by biotinylated probe aFGF2 – biochemical, small-molecule microarray, fluorescence 635/667, stem cell growth factor project, primary screen (AID 1067).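 Further: measures binding of biotinylated aFGF2 protein to printed compounds on slides; z-score merges feature fluorescence and signal-to-noise across triplicate slides.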 Particulars: higher = more signal.
The nature of assay [4]: small molecules captured by biotinylated probe aFGF10 – biochemical, small-molecule microarray, fluorescence 635/667, stem cell growth factor project, primary screen (AID 1071).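 Further: score merges 667 nm spot intensity and signal to noise from triplicate slides.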 Particulars: higher = more signal.
Assay [5] deals with Neurogenic locus notch homolog protein 2 (Homo sapiens) (UniProt Q04721). The assay can be described thus: small molecules binding Notch2 protein – biochemical, small-molecule microarray, 635 nm fluorescence, stem cell growth factors, primary screen (AID 1073). Particulars: higher = more signal.
Assay [6] concerns the target Pro-neuregulin-1, membrane-bound isoform (Homo sapiens) (UniProt Q02297). As to the kind of experiment: small molecules binding neuregulin-1 protein – biochemical, small-molecule microarray, fluorescence 635/667, psychiatric disease protein project, primary screen (AID 1075).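 Further: score combines 667 nm spot fluorescence with signal to noise.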 Particulars: NRG1 binding, 635 nm fluorescence, higher = more signal.
Assay [7] deals with Neuregulin-1 EGF-like domain. As to the kind of experiment: small molecules binding NRG1 EGF domain – biochemical, small-molecule microarray, 635 nm fluorescence, primary screen (AID 1081).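 Further: binding of the protein to compounds printed on small-molecule microarray slides.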 Particulars: higher = more signal.
The nature of assay [8]: FRG1 expression reporter modulators in myotubes – cell-based, C2C12 myotubes, firefly/Renilla luciferase, luminescence, FRG1 inhibition for FSHD, primary screen (AID 1084). Particulars: FRG1 promoter luciferase, higher = more signal, called active from +8 up or from −8 down.
A short description of assay [9]: small molecules captured by biotinylated probe aFST – biochemical, small-molecule microarray, fluorescence 635/667, stem cell growth factor project, primary screen (AID 1086).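 Further: score merges 667 nm fluorescence with signal-to-noise of each printed compound spot.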 Particulars: higher = more signal.
A short description of assay [10]: binders of probe aHhip on microarray, primary screen, stem cell growth factor project, biochemical, small-molecule microarray, fluorescence 635/667 (AID 1087).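 Further: score merges spot fluorescence at 667nm with spot signal to noise ratio.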 Particulars: higher = more signal.
For assay [11], the system named is PRMT1 (protein arginine N-methyltransferase 1). As to the kind of experiment: small molecules binding arginine methyltransferase PRMT1 – biochemical, small-molecule microarray, 635 nm fluorescence, primary screen (AID 1088).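 Further: binding of Prmt1 protein to compounds spotted on small-molecule microarray slides.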 Particulars: higher = more signal.
Assay [12] can be described thus: growth effects on S. cerevisiae YJM789 – YJM789 clinical isolate, OD600, 24 h, basal, primary screen (AID 1089).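 Further: growth of clinical yeast isolate S. cerevisiae YJM 789 seeded 1000 cells per well; test concentration not given here.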 Particulars: higher = more signal, called active from +8 up or from −8 down.
The nature of assay [13]: S. pombe growth modifiers, basal conditions – strain 972, OD600, 24 h, no modulator, primary screen (AID 1090).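 Further: basal condition with compound alone and no growth modifier present; test concentration not given here.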 Particulars: S. pombe 972 growth, higher = more signal, called active from +8 up or from −8 down.
The nature of assay [14]: budding yeast growth modifiers under rapamycin – strain BY4716, OD600, 96 h, primary screen (AID 1091). Further: test concentration not given here. Particulars: S. cerevisiae BY4716 + rapamycin, higher = more signal, called active from +8 up or from −8 down.
Assay [15] deals with Torsin-1A-interacting protein 2 (Homo sapiens) (UniProt Q8NFQ8). As to the kind of experiment: small molecules binding lysate-expressed LULL1 – cell lysate, human LULL1 lysate, 635/667 nm fluorescence, primary screen (AID 1092).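 Further: probe is lysate of COS7 cells overexpressing human LULL1; score merges per-feature 667 nm fluorescence with signal-to-noise.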 Particulars: small-molecule microarray, hLULL1 lysate binding, 635 nm fluorescence; higher = more signal.
Sequence of Torsin-1A-interacting protein 2 (Homo sapiens) (Q8NFQ8 whole entry, looked up): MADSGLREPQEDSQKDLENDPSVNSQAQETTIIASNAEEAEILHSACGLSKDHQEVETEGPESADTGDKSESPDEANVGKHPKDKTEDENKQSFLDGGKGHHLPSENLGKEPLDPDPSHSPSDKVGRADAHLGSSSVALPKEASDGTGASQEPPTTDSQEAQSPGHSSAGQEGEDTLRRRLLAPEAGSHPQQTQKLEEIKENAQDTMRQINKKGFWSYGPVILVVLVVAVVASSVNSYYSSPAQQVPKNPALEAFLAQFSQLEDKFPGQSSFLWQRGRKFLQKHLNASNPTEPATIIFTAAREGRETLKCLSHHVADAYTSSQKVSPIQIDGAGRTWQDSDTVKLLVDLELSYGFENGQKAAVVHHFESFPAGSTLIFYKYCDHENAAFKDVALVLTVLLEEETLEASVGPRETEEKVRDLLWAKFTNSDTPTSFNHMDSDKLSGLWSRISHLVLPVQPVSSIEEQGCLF
Assay [16] can be described thus: optical density change of DRC41 E. coli – strain DRC41, OD650, 24 h, E. coli filamentation project, primary screen (AID 1093).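 Further: MC1000 strain lacking acrAB efflux and sulA so SOS filamentation is blocked; test concentration not given here.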 Particulars: E. coli DRC41 growth, higher = more signal, called active from +8 up or from −8 down.
Assay [17] can be described thus: probe aLefty2 binding to arrayed compounds – biochemical, biotinylated probe, 635/667 nm fluorescence, primary screen (AID 1094).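 Further: score merges spot fluorescence near 667 nm with spot signal-to-noise ratio.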 Particulars: small-molecule microarray, higher = more signal.
For assay [18], the system named is Noggin (protein binding on small-molecule microarray). The assay can be described thus: small molecules binding Noggin protein – biochemical, 635/667 nm fluorescence, primary screen (AID 1095).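 Further: score merges 667 nm feature fluorescence with signal to noise over triplicate slides.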 Particulars: 635 nm fluorescence, higher = more signal.
In assay [19] the target is Neurogenic locus notch homolog protein 3 (Homo sapiens) (UniProt Q9UM47). The assay can be described thus: small molecules binding NOTCH3 protein – biochemical, 635/667 nm fluorescence, primary screen (AID 1096). Particulars: small-molecule microarray, 635 nm fluorescence, higher = more signal.
Sequence of Neurogenic locus notch homolog protein 3 (Homo sapiens) (Q9UM47 whole entry, looked up): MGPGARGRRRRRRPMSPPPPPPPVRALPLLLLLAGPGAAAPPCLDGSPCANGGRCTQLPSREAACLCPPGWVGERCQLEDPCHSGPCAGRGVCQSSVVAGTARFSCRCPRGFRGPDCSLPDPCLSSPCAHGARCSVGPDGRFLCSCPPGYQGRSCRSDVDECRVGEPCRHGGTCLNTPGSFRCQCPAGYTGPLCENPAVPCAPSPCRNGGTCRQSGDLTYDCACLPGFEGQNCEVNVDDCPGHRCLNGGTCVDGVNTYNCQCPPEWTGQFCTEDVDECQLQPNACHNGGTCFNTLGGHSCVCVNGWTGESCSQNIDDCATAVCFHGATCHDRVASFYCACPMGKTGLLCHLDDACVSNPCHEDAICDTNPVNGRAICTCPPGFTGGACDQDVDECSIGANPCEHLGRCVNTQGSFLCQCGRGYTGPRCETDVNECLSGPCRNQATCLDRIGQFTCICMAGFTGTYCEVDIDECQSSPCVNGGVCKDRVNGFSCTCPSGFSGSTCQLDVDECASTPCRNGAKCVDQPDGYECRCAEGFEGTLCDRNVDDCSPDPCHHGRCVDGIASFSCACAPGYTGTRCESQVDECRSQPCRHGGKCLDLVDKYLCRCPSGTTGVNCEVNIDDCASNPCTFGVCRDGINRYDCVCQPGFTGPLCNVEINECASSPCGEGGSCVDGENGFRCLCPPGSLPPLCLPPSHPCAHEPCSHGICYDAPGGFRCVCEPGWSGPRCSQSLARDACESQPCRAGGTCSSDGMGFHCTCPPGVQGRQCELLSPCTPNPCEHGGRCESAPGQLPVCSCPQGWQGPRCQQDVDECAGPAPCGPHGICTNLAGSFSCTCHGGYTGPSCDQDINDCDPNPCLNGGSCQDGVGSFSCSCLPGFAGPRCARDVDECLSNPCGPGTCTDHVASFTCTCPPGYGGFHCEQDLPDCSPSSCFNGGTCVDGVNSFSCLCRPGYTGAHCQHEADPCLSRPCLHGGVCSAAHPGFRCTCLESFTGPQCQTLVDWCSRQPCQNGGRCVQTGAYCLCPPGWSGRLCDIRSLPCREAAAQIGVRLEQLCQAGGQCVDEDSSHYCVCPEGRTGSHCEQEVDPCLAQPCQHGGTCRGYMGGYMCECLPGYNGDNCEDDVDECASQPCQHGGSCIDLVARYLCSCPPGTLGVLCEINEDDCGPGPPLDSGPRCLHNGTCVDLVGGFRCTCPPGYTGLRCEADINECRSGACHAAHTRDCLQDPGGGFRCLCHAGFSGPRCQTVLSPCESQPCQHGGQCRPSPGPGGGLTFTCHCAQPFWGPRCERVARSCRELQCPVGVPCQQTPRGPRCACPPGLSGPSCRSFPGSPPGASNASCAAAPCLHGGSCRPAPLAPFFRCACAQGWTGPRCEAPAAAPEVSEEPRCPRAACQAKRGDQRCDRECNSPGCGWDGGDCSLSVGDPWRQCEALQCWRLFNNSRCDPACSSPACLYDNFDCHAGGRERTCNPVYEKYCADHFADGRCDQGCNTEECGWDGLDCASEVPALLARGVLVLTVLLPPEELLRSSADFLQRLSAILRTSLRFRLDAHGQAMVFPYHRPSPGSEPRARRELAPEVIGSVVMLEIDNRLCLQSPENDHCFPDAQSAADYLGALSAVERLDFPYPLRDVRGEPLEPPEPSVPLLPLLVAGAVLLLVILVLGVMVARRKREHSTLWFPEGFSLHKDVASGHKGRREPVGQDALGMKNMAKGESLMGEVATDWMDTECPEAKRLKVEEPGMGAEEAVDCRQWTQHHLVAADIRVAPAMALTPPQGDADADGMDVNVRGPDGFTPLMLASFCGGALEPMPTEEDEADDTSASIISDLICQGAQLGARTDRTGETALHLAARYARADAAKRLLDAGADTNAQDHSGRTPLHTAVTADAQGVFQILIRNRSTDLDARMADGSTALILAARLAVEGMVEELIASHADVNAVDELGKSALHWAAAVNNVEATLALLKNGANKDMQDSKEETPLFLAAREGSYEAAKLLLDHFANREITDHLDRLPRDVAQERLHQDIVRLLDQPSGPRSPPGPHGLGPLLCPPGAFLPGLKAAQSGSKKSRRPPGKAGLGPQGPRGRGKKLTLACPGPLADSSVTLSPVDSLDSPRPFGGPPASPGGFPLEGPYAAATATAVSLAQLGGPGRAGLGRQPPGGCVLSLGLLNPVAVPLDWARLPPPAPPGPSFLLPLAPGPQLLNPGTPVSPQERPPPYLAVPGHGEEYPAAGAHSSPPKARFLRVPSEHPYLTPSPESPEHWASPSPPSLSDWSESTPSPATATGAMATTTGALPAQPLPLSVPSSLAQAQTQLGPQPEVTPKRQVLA
Assay [20] in a line: probe aEGFR binding to arrayed compounds – biochemical, biotinylated probe, 635/667 nm fluorescence, primary screen (AID 1097).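 Further: probe is a biotinylated anti-EGFR antibody binding compounds printed on slides; score combines fluorescence near 667 nm and signal to noise of each spot.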 Particulars: small-molecule microarray, higher = more signal.

Sequence of Pro-neuregulin-1, membrane-bound isoform (Homo sapiens) (Q02297 whole entry, looked up, the tested form may be a part, canonical isoform): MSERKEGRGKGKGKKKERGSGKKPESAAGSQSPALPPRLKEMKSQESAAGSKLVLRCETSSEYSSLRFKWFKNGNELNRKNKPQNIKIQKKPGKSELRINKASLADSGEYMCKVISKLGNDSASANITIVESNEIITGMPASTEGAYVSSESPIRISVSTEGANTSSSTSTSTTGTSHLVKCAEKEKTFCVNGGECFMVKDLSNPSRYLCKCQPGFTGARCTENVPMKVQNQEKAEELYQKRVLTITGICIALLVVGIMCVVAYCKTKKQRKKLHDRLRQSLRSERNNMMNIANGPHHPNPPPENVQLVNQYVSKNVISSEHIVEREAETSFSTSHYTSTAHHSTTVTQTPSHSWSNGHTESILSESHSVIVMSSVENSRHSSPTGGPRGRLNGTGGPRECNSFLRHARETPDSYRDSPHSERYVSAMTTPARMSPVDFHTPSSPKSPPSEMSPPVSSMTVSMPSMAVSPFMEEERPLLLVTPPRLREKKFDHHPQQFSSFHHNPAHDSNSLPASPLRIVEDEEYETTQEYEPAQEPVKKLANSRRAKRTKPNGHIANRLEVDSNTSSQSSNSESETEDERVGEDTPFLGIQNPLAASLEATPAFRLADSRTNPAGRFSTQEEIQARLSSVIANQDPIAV

On to `Cc1ccc(S(=O)(=O)c2cc3oc2CC[C@@H](CO)NC(=O)N(C)Cc2cn(nn2)C[C@H](Cc2ccccc2)NC3=O)cc1`, for which the composite z-score in assay [1] is 0.0181; in [2] it was 0.345; in [3], -0.0538; in assay [4], 0.175; in [5] it was -0.881; in [6] it was 0.226. Besides, the composite z-score in assay [7] is 0.807; in [9], -0.265; in assay [10], -0.194; in [11], 0.0985; in assay [15], 1.66; in assay [17], -0.131. Moreover, the figures for the composite z-score in assay [18], in [19] and in assay [20] were 0.0818, -0.773 and -0.156, respectively. For the same compound, the z-score was -0.618 (inactive) in assay [8]; 0.342 (inactive) in assay [12]; -0.772 (inactive) in assay [13]; 0.0417 (inactive) in assay [14]; 2.79 (inactive) in [16].

Take `O=C1c2ccccc2[C@](Cc2ccccc2I)(C(=O)O)[C@H](c2ccc(CO)cc2)N1C1CCCCC1`: the composite z-score in assay [1] turned out to be 0.007; in assay [2] it was 0.297; in assay [3] it was 0.0545; in assay [4], 1.06; in assay [5] it was 1.56; in assay [6] it was 1.22. The composite z-score in assay [7] came to 1.32; in [9], 0.892; in assay [10], 0.011; in assay [11], 1.54; in assay [15], 2.56; in assay [17], 0.143. The values for the composite z-score in assay [18], in assay [19] and in [20] were 0.597, 1.01 and 0.252, respectively. Besides, the z-score in assay [8] is 0.287 (inactive); in [12], -0.602 (inactive); in assay [13], -2.37 (inactive); in assay [14], -0.997 (inactive); in [16], 2.51 (inactive).

As to `CCOC(=O)[C@H]1C/C=C/C[C@H](C(=O)OCC)C(=O)O[C@H]2[C@@H](OC)O[C@H](CO)[C@@H](OC(=O)Nc3ccc(Br)cc3)[C@@H]2OC1=O`, the composite z-score in [1] was 0.762; in assay [2] it was 0.475; in assay [3], -0.108; in assay [4] it was 0.28; in assay [5], 0.798; in [6] it was 0.991. The composite z-score in assay [7] was 1.29; in assay [9], 0.449; in assay [10], -0.0613; in [11], 1.54; in [15], 2.93; in [17], 0.45. Moreover, the composite z-score was 0.933 in [18], 0.869 in assay [19] and -0.121 in assay [20]. In addition, the z-score was 0.892 (inactive) in assay [8]; 0.343 (inactive) in [12]; -2.37 (inactive) in assay [13]; 31.7 (active) in assay [14]; 2.91 (inactive) in assay [16].

In the case of `CN1C(=O)C2C=CC(C(O)c3ccc(N(C)C)cc3)N(Nc3ccc([N+](=O)[O-])cc3[N+](=O)[O-])C2C1=O` (stereo not given), the composite z-score in [1] was 1.56; in assay [2] it was 0.989; in [3], 0.126; in assay [4] it was 0.739; in assay [5], 1.6; in assay [6] it was 1.25. Besides, the composite z-score is 1.31 in assay [7]; 1.29 in assay [9]; -0.0296 in assay [10]; 1.1 in assay [11]; 2.77 in assay [15]; 0.452 in assay [17]. The values for the composite z-score in assay [18], in [19] and in assay [20] were 0.0496, 1.1 and 0.335, respectively. The z-score in [8] was 2 (inactive); in assay [12], 0.0069 (inactive); in assay [13], -0.0787 (inactive); in assay [14] it was -0.183 (inactive); in [16] it was -0.465 (inactive).

`COC(=O)C[C@H]1O[C@]2(C(=O)N(Cc3ccccc3)c3ccc(I)cc32)[C@@H](C)[C@@H]1[Si](C)(C)c1ccc(OC)cc1`: the composite z-score was 0.224 in [1]; -0.529 in [2]; -0.22 in [3]; 0.262 in assay [4]; -0.385 in assay [5]; -0.121 in assay [6]. The composite z-score in assay [7] was -0.241; in assay [9] it was -0.145; in assay [10], -0.16; in assay [11] it was -0.949; in [15] it was -0.484; in [17] it was -0.0561. For the same compound, the composite z-score in assay [18] was -0.598; in assay [19], -0.625; in [20], -0.101. Besides, the z-score in assay [8] is 0.184 (inactive); in assay [12], 0.595 (inactive); in [13] it was 0.676 (inactive); in assay [14], 1.58 (inactive); in assay [16] it was -0.556 (inactive).
